Data as given in ChEMBL document CHEMBL3988442, “University of Dundee, Small-Polar-MMV Screening Library” (2021).

target: T1, Aspartate--tRNA(Asp/Asn) ligase (Mycobacterium tuberculosis (strain ATCC 25618 / H37Rv)) (UniProt P9WFW3); assay: Assay for Asp RNA synthetase-1 from Mycobacterium tuberculosis; assay type: functional; design: scale not given: direction of the effect not stated beside the values; settings: 30 µM; note: in the data most compounds retested in dose-response had high values
T1 sequence (whole entry): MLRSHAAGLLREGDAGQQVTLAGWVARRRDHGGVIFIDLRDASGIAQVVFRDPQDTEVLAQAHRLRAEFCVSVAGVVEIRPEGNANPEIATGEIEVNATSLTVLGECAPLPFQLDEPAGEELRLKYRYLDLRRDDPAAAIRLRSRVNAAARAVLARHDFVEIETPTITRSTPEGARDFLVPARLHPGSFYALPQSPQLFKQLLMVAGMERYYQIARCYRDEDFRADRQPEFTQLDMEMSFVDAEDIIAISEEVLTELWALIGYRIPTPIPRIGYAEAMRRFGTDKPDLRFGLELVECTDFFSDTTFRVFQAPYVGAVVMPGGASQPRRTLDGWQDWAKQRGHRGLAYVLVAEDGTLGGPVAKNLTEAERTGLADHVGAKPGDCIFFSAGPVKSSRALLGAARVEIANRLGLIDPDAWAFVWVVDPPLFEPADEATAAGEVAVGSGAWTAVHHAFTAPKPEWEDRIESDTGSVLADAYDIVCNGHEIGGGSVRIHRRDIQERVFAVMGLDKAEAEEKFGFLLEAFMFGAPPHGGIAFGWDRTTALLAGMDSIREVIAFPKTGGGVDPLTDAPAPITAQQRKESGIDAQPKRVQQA

Row | Structure (SMILES) | Percent Effect [%]
1 | CC(C)n1ncc2c1NC(=O)CC21C(=O)Nc2c(Cl)cc(Cl)cc21 (stereo unspecified) | 0.842
2 | CN(C)C(=O)CN1CCC2(CCCN(Cc3cccn3C)C2)C1=O (stereo unspecified) | 2.49
3 | CC(C)c1nccn1C1CCCN(C(=O)c2cccc3c2OCO3)C1 (stereo unspecified) | 0.582
4 | CO[C@H]1CCN(C(=O)Cc2ccccn2)[C@H]1Cc1ccncc1 | 3.54
5 | c1nc2c(c(C3CC3)n1)CCN(Cc1ccoc1)CC2 | 2.3
6 | CN(C)CC1CN(Cc2nnc(-c3ccccc3Cl)o2)CCO1 (stereo unspecified) | -1.66
7 | O=C(NCCC1=CCCCC1)C1CCCN(c2ccc3nncn3n2)C1 (stereo unspecified) | -1.84
8 | Cc1cc(C(=O)N2Cc3ccccc3OC3(CCOCC3)C2)nc(N)n1 | 0.67
9 | COc1ccc(Cl)cc1NCC(=O)NCCNc1cnccn1 | -0.88
10 | CN(Cc1ncc(C(C)(C)C)o1)C1CCCN(c2cccnn2)C1 (stereo unspecified) | 0.143
11 | Cc1ccc(C(=O)N2CCSCC2)cc1NC(=O)Cn1cncn1 | -1
12 | CCN1Cc2c(C(=O)NCC3CC3)ncn2-c2ccccc2S1(=O)=O | -3.35
13 | CC(C)NC(=O)c1sccc1N(C)S(=O)(=O)c1ccc(Cl)cc1 | 4.25
14 | Cn1cccc1CN1CCC2(CCCN(C(=O)Cc3cccnc3)C2)C1 (stereo unspecified) | 4.47
15 | CN(C)S(=O)(=O)N1C[C@@H]2CC[C@H](C1)N(Cc1ccc3nsnc3c1)C2 | -2.42
16 | CCc1nc(CC(=O)NCC(Cc2ccc(F)cc2)C(N)=O)cs1 (stereo unspecified) | 1.14
17 | COCCN1C(=O)CCC12CCN(C(=O)NC(C)C)CC2 | -3.16
18 | Cc1cnccc1CN1C[C@@H](O)[C@H](Oc2cccc(F)c2)C1 | -1.59
19 | CCc1nnc(Nc2cccc(C3CCN(CCO)CC3)n2)s1 | -4.6
20 | CN(CC(=O)Nc1ccc(Br)cn1)C(=O)Cc1ccc(O)cc1 | -5.92
21 | Cc1cccc(C)c1OCCNC(=O)NC(C)c1nncn1C (stereo unspecified) | -2.19

target: Shiga toxin 2 (Escherichia coli O157:H7) (UniProt P09385+P09386); assay: E. coli 0.157:H7 Shiga Toxin SOP - stx2 screening assay; assay type: functional; design: scale not given: direction of the effect not stated beside the values; settings: 30 µM

Row | Structure (SMILES) | Percent Effect [%]
22 | Cc1cnc(C(=O)N2CCc3ncnc(C)c3CC2)cn1 | -27.4
23 | CN(Cc1ccco1)C(=O)CN1CCCC(Cn2cncn2)C1 (stereo unspecified) | -14.6
24 | O=C(c1cnco1)N1C[C@@H]2CC[C@H](Oc3ccccc3F)[C@@H]2C1 | -75.8
25 | CC(CN1CCN(C)CC1)NC(=O)c1cc(Cl)c2c(c1)OCO2 (stereo unspecified) | -0.562
26 | CN(C)C(=O)CS(=O)(=O)Cc1cc(Cl)c2c(c1)OCCCO2 | 29.6
27 | O=C1CC[C@H]2[C@H](CCN2C(=O)C2CCCO2)N1CCN1CCCC1 (stereo partly specified) | 4.3
28 | CSCCCN1CC[C@@H](NC(=O)c2cnccn2)[C@H](O)C1 | 2.82
29 | O=C(NCCS(=O)(=O)N1CCc2ccccc21)c1c(O)cc(F)cc1F | 23
30 | Cc1csc(CN2CC[C@H]3C[C@H](c4nnc(C)[nH]4)O[C@@H]3C2)n1 | 0.515
31 | CN1CCN(Cc2cn3c(n2)CN(C(=O)N2CCOCC2)CC3)CC1 | -16.4
32 | Cc1cnc2n(c1=O)C(CC(=O)NCc1cc(-c3cccs3)on1)CS2 (stereo unspecified) | -30.9
33 | CC(C)C(C)NC(=O)Nc1ccc(CS(C)(=O)=O)cc1 (stereo unspecified) | -11.6
34 | NCc1cn(-c2ccccc2C(=O)NCc2cccc(Cl)c2)cn1 | 40.7
35 | COC(=O)CC(c1ccc(OC)c(OC)c1)c1oc(C)cc(=O)c1O (stereo unspecified) | -7.17
36 | Cc1nn(C)c(C)c1C1CCCN1Cc1nc(C2CC2)no1 (stereo unspecified) | -15.8
37 | O=C(Cc1ccccn1)N1CCN(C(=O)c2cccc3[nH]ncc23)CC1 | 1.83
38 | CCc1nnc(CNCC2CCCN2c2cccnn2)o1 (stereo unspecified) | -52.3
39 | Cc1ccc(-c2nc(CN3CCc4nn(C)c(=O)cc4C3)co2)cc1 | -3.75
40 | COCC1CC2(CCN(C(=O)c3cc(C)oc3C)CC2)CN1C(C)C (stereo unspecified) | -25.7
41 | CC(C)n1ncc2c1NC(=O)CC21C(=O)Nc2c(Cl)cc(Cl)cc21 (stereo unspecified) | 1.79

Row | Structure (SMILES) | Percent Effect [%]
42 | CN(C)C(=O)CN1CCC2(CCCN(Cc3cccn3C)C2)C1=O (stereo unspecified) | -13.9
43 | CC(C)c1nccn1C1CCCN(C(=O)c2cccc3c2OCO3)C1 (stereo unspecified) | -1.21
44 | CO[C@H]1CCN(C(=O)Cc2ccccn2)[C@H]1Cc1ccncc1 | -1.46
45 | c1nc2c(c(C3CC3)n1)CCN(Cc1ccoc1)CC2 | -14.5
46 | CN(C)CC1CN(Cc2nnc(-c3ccccc3Cl)o2)CCO1 (stereo unspecified) | -41.7
47 | O=C(NCCC1=CCCCC1)C1CCCN(c2ccc3nncn3n2)C1 (stereo unspecified) | -5.94
48 | Cc1cc(C(=O)N2Cc3ccccc3OC3(CCOCC3)C2)nc(N)n1 | 3.58
49 | COc1ccc(Cl)cc1NCC(=O)NCCNc1cnccn1 | 25.1
50 | CN(Cc1ncc(C(C)(C)C)o1)C1CCCN(c2cccnn2)C1 (stereo unspecified) | -9.94
51 | Cc1ccc(C(=O)N2CCSCC2)cc1NC(=O)Cn1cncn1 | -22.8
52 | CCN1Cc2c(C(=O)NCC3CC3)ncn2-c2ccccc2S1(=O)=O | 8.11
53 | CC(C)NC(=O)c1sccc1N(C)S(=O)(=O)c1ccc(Cl)cc1 | -18.9
54 | Cn1cccc1CN1CCC2(CCCN(C(=O)Cc3cccnc3)C2)C1 (stereo unspecified) | -14.5
55 | CN(C)S(=O)(=O)N1C[C@@H]2CC[C@H](C1)N(Cc1ccc3nsnc3c1)C2 | -1.59
56 | CCc1nc(CC(=O)NCC(Cc2ccc(F)cc2)C(N)=O)cs1 (stereo unspecified) | 3.77
57 | COCCN1C(=O)CCC12CCN(C(=O)NC(C)C)CC2 | 6
58 | Cc1cnccc1CN1C[C@@H](O)[C@H](Oc2cccc(F)c2)C1 | -1.74
59 | CCc1nnc(Nc2cccc(C3CCN(CCO)CC3)n2)s1 | -9.69
60 | CN(CC(=O)Nc1ccc(Br)cn1)C(=O)Cc1ccc(O)cc1 | 17.8
61 | Cc1cccc(C)c1OCCNC(=O)NC(C)c1nncn1C (stereo unspecified) | -46.4
